aSyn rescue: inhibitors of alpha-synuclein toxicity in yeast. Yeast expressing alpha-synuclein, growth rescue, BacTiter-Glo, 24 h. 370,000 compounds, 0.14% hits. Potency, µM (doses to about 46.1 µM), hits mostly activators; further: nearly all actives have a fitted effect of over 65% in size
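Readout is rescue of growth in alpha-synuclein-expressing yeast, so inhibitors of toxicity appear as activators. Growth after 24 hr at 30 deg C in galactose medium is quantified by luminescence.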
FUS yeast rescue: FUS proteinopathy suppression in yeast; S. cerevisiae FUS-expressing, growth rescue, OD600, 24 h; Potency, µM (series often up to 76.6 µM), actives largely listed as activators; 390,000 compounds, 0.24% hits; AID 1347120; further: nearly all actives have a fitted effect of over 55% in size
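Yeast expressing FUS under galactose induction, OD 0.005 in 2% galactose medium; compounds in a dilution series, 24 h at 30C. Growth rescue by absorbance at 600 nm; CP55940 positive control, DMSO negative.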
Mm-Cpn inhibitor: M. maripaludis TRiC chaperonin inhibition. purified Mm-Cpn ATPase, ADP Transcreener TR-FRET. Potency, µM (series often up to 76.9 µM), hits mostly inhibitors. 330,000 compounds, 0.031% hits; further: nearly all actives have a fitted effect of over 80% in size
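Measured: ADP formation by purified Mm-CPN. Conditions: 25 nM protein, 10 uM ATP, Tris pH 7.4 with Mg2+, K+ and DTT, 37°C for 30 min. Detection: Transcreener HTRF after 30 min at room temperature.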
Abeta rescue: A-beta toxicity reversal in yeast | yeast expressing A-beta42, growth rescue, OD600, 48 h; response scale: 0% DMSO, 100% iron-clioquinol control | Potency, µM (highest dose often 46.1 µM), hits mostly activators | 410,000 compounds, 0.063% hits; further: nearly all actives have a fitted effect of over 55% in size
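Growth rescue measured by 600 nm absorbance after 48 h yeast culture at 30 C with compound. Values normalized between DMSO and an equimolar ferric chloride plus clioquinol control.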
TDP43 rescue: rescues yeast growth from TDP-43 toxicity; 410,000 compounds, 1.8% hits; Potency, µM (series often up to 46.1 µM), hits mostly activators; AID 652104; TDP-43 expressing yeast growth rescue, BacTiter-Glo, 24 h; further: nearly all actives have a fitted effect of over 50% in size
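Cell-based yeast growth screen: TDP-43 expression induced in galactose, inoculum OD600=0.02 after raffinose pregrowth to mid-log. Read-out BacTiter-Glo luminescence at 24 hr, 30 deg C; inhibition of toxicity seen as signal increase.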
ClpP mod: qHTS Assay for Activators of ClpP. Potency, µM (top dose mostly 57.5 µM). 340,000 compounds, 1.9% hits. ATP-dependent Clp protease proteolytic subunit (Bacillus subtilis (strain 168)), P80244. purified B. subtilis ClpP, FRET peptide cleavage, 20 min; active means well fitted falling curve with a large enough effect; inconclusive means small, poorly fitted or top-dose-only effect; inactive means no such curve, though single readings can be large or run the other way; further: the source files actives as falling curves though it sought activators and does not explain the sign; nearly all actives have a fitted effect of over 65% in size
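FRET quenching reversal measured ClpP activation: 10 microg/mL B. subtilis ClpP at pH 8 with the FRET-FV decapeptide, read at 430 nm after 320 nm excitation. The 20-min minus 0-min signal was scaled between DMSO/no-enzyme wells and ADEP (5.8 microM final).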
Hits are given with their value. Shown are actives, neighbours in structure and some others; about 3.6% of the full set was active somewhere. Unless noted, the call rests on the fitted dose curve; in most records, active means well fitted curve in the direction sought with a large enough effect; inconclusive means small, poorly fitted or top-dose-only effect, or another doubt; inactive means no such curve, though single readings can be large; an effect the other way counts as inactive or inconclusive.

Results for O=C(Nc1cc(F)ccc1F)c1cc2nc(-c3ccco3)cc(C(F)(F)Cl)n2n1 ?
FUS yeast rescue: inactive; Abeta rescue: inactive; TDP43 rescue: inactive; ClpP mod: inconclusive

How did COc1cccc(/C=C/C(=O)OCC(=O)Nc2ccc(Cl)c(S(=O)(=O)N(C)C)c2)c1 do in these assays?
aSyn rescue: inactive; FUS yeast rescue: inactive; Mm-Cpn inhibitor: inactive; Abeta rescue: inactive; TDP43 rescue: inactive

Results for O=C(Nc1ccccc1)N1CCC(c2ccccc2)C1 (stereo not drawn) ?
aSyn rescue: inactive; FUS yeast rescue: inactive; Mm-Cpn inhibitor: inactive; Abeta rescue: inactive; TDP43 rescue: inactive; ClpP mod: inactive

Results for COc1ccc(OCc2nnnn2-c2ccccc2)cc1 ?
aSyn rescue: inactive; FUS yeast rescue: inactive; Mm-Cpn inhibitor: inactive; Abeta rescue: inactive; TDP43 rescue: inactive; ClpP mod: inactive

How did O=[N+]([O-])c1ccc(O)c(-c2nn[nH]n2)c1 do in these assays?
aSyn rescue: inactive; FUS yeast rescue: inactive; Mm-Cpn inhibitor: inactive; Abeta rescue: inactive; TDP43 rescue: inactive; ClpP mod: 25µM

How did Cc1cc(/C=N/O)c(C)n1-c1ccc(Br)cc1 do in these assays?
aSyn rescue: inactive; FUS yeast rescue: inactive; Mm-Cpn inhibitor: inactive; Abeta rescue: inactive; TDP43 rescue: inactive

Results for CCc1cc2c(NCCC(=O)O)nc(C)nc2s1 ?
aSyn rescue: inactive; FUS yeast rescue: inactive; Mm-Cpn inhibitor: inactive; Abeta rescue: inactive; TDP43 rescue: inactive; ClpP mod: 28.2µM

What do the screens show for `COc1ccc(-c2cc(C(=O)N3CCN(c4cccc(C)c4C)CC3)c3ccccc3n2)cc1OC`?
aSyn rescue: inactive; FUS yeast rescue: inconclusive; Mm-Cpn inhibitor: inactive; Abeta rescue: inactive; TDP43 rescue: inconclusive; ClpP mod: 25µM

How did COc1cc(OC)c(NC(=O)CCc2nc(C3=CCN(Cc4cccc(Cl)c4)CC3)no2)cc1Cl do in these assays?
FUS yeast rescue: inactive; Abeta rescue: inactive; TDP43 rescue: inactive; ClpP mod: inactive

Results for COc1ccc2oc(C(=O)NC(C)c3ccccn3)c(C)c2c1 (stereo not drawn) ?
aSyn rescue: inactive; Mm-Cpn inhibitor: inactive; Abeta rescue: inactive; TDP43 rescue: inactive; ClpP mod: 25µM

How did COCCCNC(=O)C1CCN(Cc2cc3ccccc3n2Cc2cccc(Cl)c2)CC1 do in these assays?
FUS yeast rescue: inactive; Abeta rescue: inactive; TDP43 rescue: inactive; ClpP mod: inactive

What do the screens show for `COc1ccc(C2(CNC(=O)C(=O)Nc3ccc(C)c(Cl)c3)CCCC2)cc1OC`?
FUS yeast rescue: inactive; Abeta rescue: inactive; TDP43 rescue: inactive; ClpP mod: inactive

Results for COc1cccc(CNC(=O)c2cc3cccc4c3n2CC(C)S4)c1OC (stereo not drawn) ?
FUS yeast rescue: inconclusive; Abeta rescue: inactive; TDP43 rescue: inactive; ClpP mod: 35µM

What do the screens show for `CC1=C(C#N)C(c2cccnc2)C2=C(N1)c1ccccc1C2=O` (stereo not drawn)?
aSyn rescue: inactive; FUS yeast rescue: inactive; Mm-Cpn inhibitor: inactive; Abeta rescue: inactive; TDP43 rescue: inactive; ClpP mod: inactive

What do the screens show for `CCOC(=O)c1c(S(=O)(=O)N2CCCC(C(=O)N3CCN(c4ccccc4)CC3)C2)c(C)n(C)c1C` (stereo not drawn)?
FUS yeast rescue: inactive; Abeta rescue: inactive; TDP43 rescue: inactive; ClpP mod: inactive

What do the screens show for `O=C(CN1C(=O)CCc2cc(Br)ccc21)Nc1ccc(OC(F)(F)F)cc1`?
aSyn rescue: inactive; FUS yeast rescue: inactive; Abeta rescue: inactive; TDP43 rescue: inactive; ClpP mod: inactive

Results for Cc1ccc2[nH]c(=O)c(CN(CCO)Cc3nnnn3Cc3ccccc3)cc2c1 ?
aSyn rescue: inactive; ClpP mod: inactive

What do the screens show for `Cc1ccc(/C(N)=N/OC(=O)C23CC4CC(CC(C4)C2)C3)cc1`?
aSyn rescue: inactive; FUS yeast rescue: inactive; Mm-Cpn inhibitor: inactive; Abeta rescue: inactive; TDP43 rescue: 2µM; ClpP mod: inactive

What do the screens show for `Cc1ccc(C)c(NC(=O)c2ccc(OCc3c(C)noc3C)cc2)c1`?
aSyn rescue: inactive; Mm-Cpn inhibitor: inactive; Abeta rescue: inactive; TDP43 rescue: inconclusive; ClpP mod: 31.6µM

Results for O=C(O)c1cc(NCc2cccs2)ccc1N1CCOCC1 ?
aSyn rescue: inactive; FUS yeast rescue: inactive; Mm-Cpn inhibitor: inactive; Abeta rescue: inactive; TDP43 rescue: inactive; ClpP mod: inactive

What do the screens show for `O=C(Nc1ccc2nn(-c3ccccc3)nc2c1)c1ccc2c(c1)OCCO2`?
aSyn rescue: inactive; FUS yeast rescue: inactive; Mm-Cpn inhibitor: inactive; Abeta rescue: inactive; TDP43 rescue: inactive; ClpP mod: 8.91µM

What do the screens show for `Cc1ccc(NC(=O)C(C)OC(=O)CCNS(=O)(=O)c2ccc(C)cc2)cc1` (stereo not drawn)?
aSyn rescue: inactive; FUS yeast rescue: inactive; Mm-Cpn inhibitor: inactive; Abeta rescue: inactive; TDP43 rescue: inactive; ClpP mod: 32µM

What do the screens show for `COc1ccccc1CNC(=O)c1ccccc1N`?
aSyn rescue: inactive; FUS yeast rescue: inactive; Mm-Cpn inhibitor: inactive; Abeta rescue: inactive; TDP43 rescue: inactive; ClpP mod: 10µM

What do the screens show for `Clc1cccc(OCc2nc(-c3ccncc3)no2)c1`?
aSyn rescue: inactive; FUS yeast rescue: inactive; Mm-Cpn inhibitor: inactive; Abeta rescue: inactive; TDP43 rescue: 11µM; ClpP mod: inactive

How did CCOc1ccc(OCCC(=O)NNC(=O)c2ccncc2)cc1 do in these assays?
aSyn rescue: inactive; Mm-Cpn inhibitor: inactive; Abeta rescue: inactive; TDP43 rescue: inactive; ClpP mod: 7.9µM

How did CC(C)(C)c1ccc(OCCC(=O)OCC(=O)NC2CC2)cc1 do in these assays?
aSyn rescue: inconclusive; FUS yeast rescue: inactive; Mm-Cpn inhibitor: inactive; Abeta rescue: inactive; TDP43 rescue: 13µM; ClpP mod: inactive

How did CCOC(=O)N1CCN(CC(O)COc2ccc(CC)cc2)CC1 (stereo not drawn) do in these assays?
aSyn rescue: inactive; FUS yeast rescue: inactive; Mm-Cpn inhibitor: inactive; Abeta rescue: inactive; TDP43 rescue: inactive; ClpP mod: inactive

How did COc1ccc(-c2ccnc3c2c(=O)n(C)c(=O)n3C)cc1OC do in these assays?
FUS yeast rescue: inactive; Abeta rescue: inactive; TDP43 rescue: inactive; ClpP mod: inactive

What do the screens show for `COc1nc(-c2ccccc2)cc(-c2ccc(OC)c(OC)c2)n1`?
aSyn rescue: inactive; FUS yeast rescue: inconclusive; Mm-Cpn inhibitor: inactive; Abeta rescue: inactive; TDP43 rescue: inconclusive; ClpP mod: 22µM

Results for Nc1ccc(C(=O)OCc2nc3ccccc3[nH]2)cc1 ?
aSyn rescue: inactive; FUS yeast rescue: inactive; Mm-Cpn inhibitor: inactive; Abeta rescue: inactive; TDP43 rescue: inactive; ClpP mod: inactive
